Experimental data reported in PubChem BioAssay AID1159580 (chemical genetic matrix, 2015).
Hit rate of the full screen: of about 5,500 compounds, about 2,000 (36%) were called active. Not shown: some 18% with an inconclusive outcome. Cut-off read from the data, not from the text of the source: active = normalized growth mostly below about 0.91 (no sharp cut-off); inconclusive = no clear call, values can overlap the other calls; inactive = mostly above about 0.92. The list shows a part of the results.

Experiment: chemical genetic growth profiling, strain panel (AID 1159580);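 note: tested at 20 µM; growth read once vehicle control cultures reached saturation at 30 °C; 1 = growth at the plate median or of vehicle wells; lower values mean less growth of the strain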
Conditions: growth OD
[1] = S. cerevisiae deletion strains, locus YAL013W, strain DEP1, stronger effect = lower value
[2] = S. cerevisiae deletion strains, locus YBR229C, strain ROT2, stronger effect = lower value
[3] = S. cerevisiae deletion strains, locus YDL101C, strain DUN1, stronger effect = lower value
[4] = S. cerevisiae deletion strains, locus YDL134C, strain PPH21, stronger effect = lower value
[5] = S. cerevisiae deletion strains, locus YDR150W, strain NUM1, stronger effect = lower value
[6] = S. cerevisiae deletion strains, locus YEL061C, strain CIN8, stronger effect = lower value
[7] = S. cerevisiae deletion strains, locus YGR078C, strain PAC10, stronger effect = lower value
[8] = S. cerevisiae deletion strains, locus YHR030C, strain SLT2, stronger effect = lower value
[9] = S. cerevisiae deletion strains, locus YHR087W, strain rtc3, stronger effect = lower value
[10] = S. cerevisiae deletion strains, locus YJR043C, strain POL32, stronger effect = lower value
[11] = S. cerevisiae deletion strains, locus YJR075W, strain HOC1, stronger effect = lower value
[12] = S. cerevisiae deletion strains, locus YLR039C, strain RIC1, stronger effect = lower value
[13] = S. cerevisiae deletion strains, locus YLR058C, strain SHM2 (second series), stronger effect = lower value
[14] = S. cerevisiae deletion strains, locus YLR085C, strain ARP6, stronger effect = lower value
[15] = S. cerevisiae deletion strains, locus YLR262C, strain YPT6, stronger effect = lower value
[16] = S. cerevisiae deletion strains, locus YML094W, strain GIM5, stronger effect = lower value
[17] = S. cerevisiae deletion strains, locus YMR219W, strain ESC1, stronger effect = lower value
[18] = S. cerevisiae deletion strains, locus YMR263W, strain SAP30, stronger effect = lower value
[19] = S. cerevisiae deletion strains, locus YNL153C, strain GIM3, stronger effect = lower value
[20] = S. cerevisiae deletion strains, locus YNL298W, strain CLA4 (second series), stronger effect = lower value
[21] = S. cerevisiae deletion strains, locus YNL322C, strain KRE1, stronger effect = lower value
[22] = S. cerevisiae deletion strains, locus YNR030W, strain Alg12, stronger effect = lower value
[23] = S. cerevisiae deletion strains, locus YPL055C, strain LGE1, stronger effect = lower value
[24] = S. cerevisiae deletion strains, locus YPL241C, strain CIN2, stronger effect = lower value
[25] = S. cerevisiae deletion strains, locus YPR135W, strain CTF4, stronger effect = lower value
[26] = S. cerevisiae deletion strains, locus YAR019C, strain CDC15, stronger effect = lower value
[27] = S. cerevisiae deletion strains, locus YBL105C, strain PKC1, stronger effect = lower value
[28] = S. cerevisiae deletion strains, locus YBR135W, strain CKS1, stronger effect = lower value
[29] = S. cerevisiae deletion strains, locus YBR136W, strain MEC1, stronger effect = lower value
[30] = S. cerevisiae deletion strains, locus YBR160W, strain CDC28, stronger effect = lower value
[31] = S. cerevisiae deletion strains, locus YDL017W, strain CDC7, stronger effect = lower value
[32] = S. cerevisiae deletion strains, locus YDL028C, strain MPS1, stronger effect = lower value
[33] = S. cerevisiae deletion strains, locus YDL108W, strain KIN28, stronger effect = lower value
[34] = S. cerevisiae deletion strains, locus YDL132W, strain cdc53, stronger effect = lower value
[35] = S. cerevisiae deletion strains, locus YDL214C, strain PRR2, stronger effect = lower value
[36] = S. cerevisiae deletion strains, locus YDR052C, strain DBF4, stronger effect = lower value
[37] = S. cerevisiae deletion strains, locus YDR054C, strain cdc34, stronger effect = lower value
[38] = S. cerevisiae deletion strains, locus YDR226W, strain ADK1, stronger effect = lower value
[39] = S. cerevisiae deletion strains, locus YDR477W, strain SNF1, stronger effect = lower value
[40] = S. cerevisiae deletion strains, locus YER123W, strain YCK3, stronger effect = lower value
[41] = S. cerevisiae deletion strains, locus YER133W, strain GLC7, stronger effect = lower value
[42] = S. cerevisiae deletion strains, locus YFL009W, strain cdc4, stronger effect = lower value
[43] = S. cerevisiae deletion strains, locus YFL029C, strain CAK1, stronger effect = lower value
[44] = S. cerevisiae deletion strains, locus YFR003C, strain YPI1, stronger effect = lower value
[45] = S. cerevisiae deletion strains, locus YFR019W, strain FAB1, stronger effect = lower value
[46] = S. cerevisiae deletion strains, locus YFR028C, strain CDC14, stronger effect = lower value
[47] = S. cerevisiae deletion strains, locus YGR040W, strain KSS1, stronger effect = lower value
[48] = S. cerevisiae deletion strains, locus YGR052W, strain FMP48, stronger effect = lower value
[49] = S. cerevisiae deletion strains, locus YGR092W, strain DBF2, stronger effect = lower value
[50] = S. cerevisiae deletion strains, locus YHR079C, strain IRE1, stronger effect = lower value
[51] = S. cerevisiae deletion strains, locus YHR082C, strain KSP1, stronger effect = lower value
[52] = S. cerevisiae deletion strains, locus YHR205W, strain SCH9, stronger effect = lower value
[53] = S. cerevisiae deletion strains, locus YIL147C, strain SLN1, stronger effect = lower value
[54] = S. cerevisiae deletion strains, locus YJL095W, strain BCK1, stronger effect = lower value
[55] = S. cerevisiae deletion strains, locus YJL128C, strain PBS2, stronger effect = lower value
[56] = S. cerevisiae deletion strains, locus YJL157C, strain FAR1, stronger effect = lower value
[57] = S. cerevisiae deletion strains, locus YJR016C, strain ILV3, stronger effect = lower value
[58] = S. cerevisiae deletion strains, locus YJR066W, strain TOR1 (second series), stronger effect = lower value
[59] = S. cerevisiae deletion strains, locus YJR066W, strain TOR1, stronger effect = lower value
[60] = S. cerevisiae deletion strains, locus YKL048C, strain ELM1, stronger effect = lower value
[61] = S. cerevisiae deletion strains, locus YKL067W, strain YNK1, stronger effect = lower value
[62] = S. cerevisiae deletion strains, locus YKL101W, strain HSL1, stronger effect = lower value
[63] = S. cerevisiae deletion strains, locus YKL193C, strain SDS22, stronger effect = lower value
[64] = S. cerevisiae deletion strains, locus YKL203C, strain TOR2, stronger effect = lower value
[65] = S. cerevisiae deletion strains, locus YLR113W, strain HOG1, stronger effect = lower value
[66] = S. cerevisiae deletion strains, locus YLR133W, strain CKI1, stronger effect = lower value
[67] = S. cerevisiae deletion strains, locus YLR403W, strain SFP1, stronger effect = lower value
[68] = S. cerevisiae deletion strains, locus YML070W, strain DAK1, stronger effect = lower value
[69] = S. cerevisiae deletion strains, locus YMR001C, strain CDC5, stronger effect = lower value
[70] = S. cerevisiae deletion strains, locus YMR205C, strain PFK2 (second series), stronger effect = lower value
[71] = S. cerevisiae deletion strains, locus YMR277W, strain FCP1, stronger effect = lower value
[72] = S. cerevisiae deletion strains, locus YNL006W, strain LST8, stronger effect = lower value
[73] = S. cerevisiae deletion strains, locus YNL020C, strain ARK1, stronger effect = lower value
[74] = S. cerevisiae deletion strains, locus YNL161W, strain CBK1, stronger effect = lower value
[75] = S. cerevisiae deletion strains, locus YNL183C, strain NPR1, stronger effect = lower value
[76] = S. cerevisiae deletion strains, locus YNL207W, strain RIO2, stronger effect = lower value
[77] = S. cerevisiae deletion strains, locus YNL222W, strain SSU72, stronger effect = lower value
[78] = S. cerevisiae deletion strains, locus YNL307C, strain MCK1 (second series), stronger effect = lower value
[79] = S. cerevisiae deletion strains, locus YOL078W, strain AVO1, stronger effect = lower value
[80] = S. cerevisiae deletion strains, locus YOL136C, strain PFK27, stronger effect = lower value
[81] = S. cerevisiae deletion strains, locus YOR061W, strain CKA2, stronger effect = lower value
[82] = S. cerevisiae deletion strains, locus YOR119C, strain RIO1, stronger effect = lower value
[83] = S. cerevisiae deletion strains, locus YOR231W, strain MKK1, stronger effect = lower value
[84] = S. cerevisiae deletion strains, locus YOR329C, strain SCD5, stronger effect = lower value
[85] = S. cerevisiae deletion strains, locus YPL031C, strain PHO85, stronger effect = lower value
[86] = S. cerevisiae deletion strains, locus YPL153C, strain RAD53, stronger effect = lower value
[87] = S. cerevisiae deletion strains, locus YPL204W, strain HRR25, stronger effect = lower value
[88] = S. cerevisiae deletion strains, locus YPL209C, strain IPL1, stronger effect = lower value
[89] = S. cerevisiae deletion strains, locus YPL256C, strain CLN2, stronger effect = lower value
[90] = S. cerevisiae deletion strains, locus YPR025C, strain CCL1, stronger effect = lower value
[91] = S. cerevisiae deletion strains, locus YPR106W, strain ISR1, stronger effect = lower value
[92] = S. cerevisiae deletion strains, locus YPR111W, strain DBF20, stronger effect = lower value
[93] = S. cerevisiae deletion strains, strain NNK1, stronger effect = lower value
[94] = S. cerevisiae deletion strains, strain TSCII, stronger effect = lower value

Measured: normalized growth

N#Cc1sccc1Br
active: [24] 1.32 [resistant]
inactive: [1] 0.995 | [2] 0.982 | S. cerevisiae deletion strains, locus YCL061C, strain MRC1, stronger effect = lower value 1.02 | [3] 0.967 | [4] 0.993 | [5] 1.06 | [6] 1 | [7] 0.999 | [8] 0.961 | [9] 0.986 | [10] 1.01 | [11] 1.03 | [12] 1 | [13] 0.991 | [14] 1.1 | [15] 1 | [16] 0.982 | [17] 0.991 | [18] 1.04 | [19] 1.02 | [20] 1.04 | [21] 0.997 | [22] 1 | [23] 1.02 | [25] 1.04 | S. cerevisiae strains, strain wild type, stronger effect = lower value 0.99

O=C(Nc1cccnc1)c1cc2c(s1)-c1ccccc1CC2
inactive: [26] 0.925 | [27] 0.93 | [28] 0.919 | [29] 0.926 | [30] 0.93 | [31] 0.937 | [32] 0.921 | [3] 0.932 | [33] 0.924 | [34] 0.903 | [35] 0.745 | [36] 0.919 | [37] 0.9 | [38] 0.911 | [42] 0.915 | [43] 0.912 | [44] 0.928 | [45] 0.91 | [46] 0.918 | [49] 0.524 | [52] 0.755 | [53] 0.919 | [55] 0.946 | [56] 0.73 | [57] 0.92 | [58] 0.694 | [59] 0.532 | [60] 0.823 | [61] 0.736 | [62] 0.811 | [63] 0.918 | [66] 0.808 | [67] 0.663 | [69] 0.918 | [70] 0.767 | [71] 0.918 | [72] 0.93 | [73] 0.802 | [74] 0.924 | [76] 0.903 | [77] 0.917 | [78] 0.757 | [79] 0.918 | [80] 0.725 | [81] 0.806 | [84] 0.924 | [88] 0.932 | [90] 0.922 | [91] 0.926 | [92] 0.915 | [93] 0.912 | [94] 0.915
active: [39] 0.666 | [40] 0.592 | [41] 0.548 | [47] 0.614 | [48] 0.602 | [8] 0.477 | [50] 0.495 | [51] 0.583 | [54] 0.482 | [64] 0.59 | [65] 0.394 | [68] 0.679 | [75] 0.455 | [82] 0.636 | [83] 0.515 | [85] 0.574 | [86] 0.529 | [87] 0.522 | [89] 0.476

O=C(Nc1cccnc1)c1cccc(Cl)c1Cl
inactive: [1] 0.977 | [2] 0.993 | [3] 0.98 | [4] 0.988 | [5] 0.957 | [6] 0.971 | [7] 0.983 | [8] 0.935 | [9] 0.99 | S. cerevisiae deletion strains, locus YJL187C, strain SWE1, stronger effect = lower value 1.01 | [10] 0.993 | [11] 0.991 | S. cerevisiae deletion strains, locus YKL190W, strain CNB1, stronger effect = lower value 0.989 | [12] 1.02 | [13] 1 | [14] 0.955 | [15] 1.01 | [16] 0.946 | [17] 0.992 | [18] 1.01 | S. cerevisiae deletion strains, locus YMR307W, strain GAS1, stronger effect = lower value 1.01 | S. cerevisiae deletion strains, locus YNL128W, strain TEP1, stronger effect = lower value 0.976 | [19] 0.994 | [20] 0.946 | [21] 0.982 | [22] 0.975 | S. cerevisiae deletion strains, locus YOL006C, strain TOP1, stronger effect = lower value 0.943 | [23] 1.02 | [24] 0.985 | [25] 0.856

O=C(c1cc2c(s1)-c1ccccc1CC2)N1CCN(Cc2ccccc2)CC1
inactive: [26] 1 | [27] 1 | [28] 0.996 | [29] 0.999 | [30] 0.998 | [31] 1 | [32] 0.999 | [3] 0.999 | [33] 0.998 | [34] 0.993 | [35] 0.965 | [36] 1 | [37] 0.99 | [38] 1 | [39] 0.982 | [40] 0.929 | [41] 0.985 | [42] 1.01 | [43] 1 | [44] 0.998 | [45] 0.941 | [46] 0.996 | [47] 0.962 | [48] 1.1 | [49] 0.988 | [8] 1 | [50] 0.971 | [51] 1.04 | [52] 0.94 | [53] 1 | [54] 0.974 | [55] 0.974 | [56] 0.976 | [57] 0.988 | [58] 0.958 | [59] 1.07 | [60] 0.984 | [61] 0.955 | [62] 0.984 | [63] 1 | [64] 1.01 | [65] 0.96 | [66] 0.971 | [67] 0.966 | [68] 0.953 | [69] 1 | [70] 0.981 | [71] 1.01 | [72] 1.02 | [73] 0.982 | [74] 1 | [75] 0.984 | [76] 1 | [77] 1.01 | [78] 0.963 | [79] 1.01 | [80] 0.964 | [81] 1 | [82] 1.1 | [83] 0.981 | [84] 1.01 | [85] 0.981 | [86] 0.975 | [87] 0.951 | [88] 1.01 | [89] 0.958 | [90] 1 | [91] 0.996 | [92] 0.977 | [93] 0.998 | [94] 1
